The whole screen tested about 330,000 compounds, of which about 4,400 (1.3%) were called active. This excerpt belongs to a sample that is enriched for actives. A number with no mark means an inactive call.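 Rule for the calls: active = growth inhibition of the mutant yeast at or above 50%; inactive = the rest.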
Assay: growth inhibitors of tim23-1 mutant yeast, primary screen, luminescence, uHTS (AID 463212);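 note: temperature-sensitive mutant grown at 25 °C; plate controls were DMSO-treated mutant yeast for no effect and medium wells lacking yeast for full effect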
Conditions: S. cerevisiae tim23-1 growth, BacTiter-Glo luminescence, 24 h; at 20 µM; stronger effect = higher value

SMILES | inhibition
COc1ccc(Cl)cc1NC(=O)CN(C)C(=O)c1cc(-c2cccs2)nn1-c1ccccc1 | 25.9%
COc1cccc(Oc2ccc(N)cc2)c1 | 8.39%
CC1CCC2CCCCC2N1C(=O)c1cc([N+](=O)[O-])cc([N+](=O)[O-])c1 (configuration not stated) | 51.9% (active)
CN(C(=O)CC(NC(=O)c1ccccc1)(c1ccccc1)c1ccccc1)c1ccccc1 | 51.5% (active)
O=C(NNC(=S)NC1CCCCC1)c1ccccc1Cl | 5.3%
CCC1=NN(C(=O)Cc2ccc([N+](=O)[O-])cc2)C(O)(c2ccc(Br)cc2)C1 (configuration not stated) | 50% (active)
CCCCn1c(=S)[nH]c2ccccc2c1=O | 43.6%
COc1cccc(CN2CCN(Cc3ccc4cccc(F)c4n3)CC2CCO)c1 (configuration not stated) | 6.61%
CCN(CC(=O)Nc1ccc(OC)cc1)C(=O)CSCc1ccc(C)cc1 | 25%
Cn1c(Nc2ccccc2)cc(=O)n(C)c1=O | 6.86%
Cc1[nH]c2ccccc2c1-c1ccc(Cl)nn1 | 5.43%
COCC(C)OC(=O)c1c(N)n(CCCN2CCOCC2)c2nc3ccccc3nc12 (configuration not stated) | 5.92%
COc1ccc(-c2cn[nH]c2-c2ccc(OC)cc2)cc1 | 47.7%
CCOC(=O)c1c(NC(=O)c2ccc(S(=O)(=O)N(C)CC3CCCO3)cc2)sc2c1CC(C)(C)NC2(C)C (configuration not stated) | 24%
C=CCNC(=O)c1ccc2c3n(nc2c1)-c1ccc(C)cc1CO3 | 57.6% (active)
Cc1ccccc1Nc1nc(-c2cccnc2)cs1 | 33.4%
Cc1ccccc1-n1nc(SCC(=O)O)sc1=S | -2.14%
CCOC(=O)NC(=O)/C(C#N)=C\c1ccccc1 | 4.67%
O=C(Nc1ccc(Cl)cc1)Nc1nnc(/C=C/c2ccccc2)s1 | -4.19%
Cc1cc(C(=O)CCl)c(C)n1CC1COc2ccccc2O1 (configuration not stated) | 34.4%
Cc1ccc(C(=O)OC2=CC(=O)CC(C)(C)C2)cc1 | 52.8% (active)
CC1C(=O)C(C)C(c2ccc(O)cc2)NC1c1ccc(O)cc1 (configuration not stated) | 0.501%
O=C(Nc1nnc(C2CC2)s1)C1=NN(C2CCS(=O)(=O)C2)C(=O)CC1 (configuration not stated) | 9.54%

SMILES | inhibition
Cc1cccc(-[n+]2c(-c3cccc(Br)c3)[nH]c3nc4ccccc4nc32)c1 | 22.7%
CC(=O)Nc1ccc(Oc2ccc3c(c2)C(=O)NC3=O)cc1 | -0.541%
Cc1c([N+](=O)[O-])c(N)nn1C | -8.73%
O=C(Nc1ccc(N2CCOCC2)cc1)c1ccc2c(c1)OCO2 | 10.9%
CCCCN1C(=O)CC(N2CCOCC2)C1=O (configuration not stated) | -1.61%
Fc1ccccc1-c1cc2cc3c(cc2cn1)OCO3 | 54.8% (active)
Cc1ccccc1C(=O)NC(=S)NC1CC1 | 56.1% (active)
O=C(O)c1ccc(/C=N/NC(=S)NCc2ccccc2)cc1 | -1.86%
CCCn1c(=O)c(C(=O)Nc2cc(C)ccn2)c(O)c2ccccc21 | 13.4%
O=C(Nc1ccc2oc(-c3ccccc3F)nc2c1)c1ccco1 | 57.8% (active)
COc1cc(SC)ccc1C(=O)Nc1nc(C)cs1 | 51.1% (active)
CC(=O)N1CC(=O)N(CC(=O)Nc2ccc(Br)cc2)C1=S | 10.5%
COCCCNc1nc2ccccc2nc1NS(=O)(=O)c1ccc(F)cc1 | 21.6%
O=[N+]([O-])c1ccccc1S(=O)(=O)Nc1cccc2cccnc12 | 57.4% (active)
O=C(N/N=C/c1cccc(Br)c1)c1ccc(N2CCCC2=O)cc1 | 12.3%
Oc1c(CN2CCCC2)cc(COCc2ccccc2)c2cccnc12 | 12.2%
O=C1CCC[C@@H]2CC(N3CCCCC3)C[C@@H]3CCN1[C@H]23 (some centres not stated) | 29.3%
O=[N+]([O-])c1ccc2oc(-c3cccc(O)c3)nc2c1 | 29.8%
CCCCC(CC)CNC(=O)C(=O)C1C(=O)Nc2ccccc21 (configuration not stated) | 51.7% (active)
C[C@H](NC(=O)C1CC(=O)N(c2ccc3c(c2)OCO3)C1)C(=O)NCc1ccco1 (some centres not stated) | 13.9%
CCn1c2ccccc2c2cc(NC(=S)N3CCOCC3)ccc21 | 51.8% (active)
Cc1c(S(=O)(=O)NCc2ccccc2)c(=O)n(C)c(=O)n1C | 4.82%
COc1cc(OC)c2c(-c3cccc(-c4cccc(N)c4)c3)cc(=O)oc2c1 | 35.7%

SMILES | inhibition
C/C(N)=C(/C#N)C(=O)COC(=O)c1cc(-c2ccc(C)cc2)nc2ccccc12 | 3.42%
CC(C)(C)Nc1nc(-c2ccccn2)nc2ccccc12 | -51.4%
CC1CCN(Cc2nc3c(c(=O)n(C)c(=O)n3C)n2CCc2ccccc2)CC1 | 5.06%
Cc1occc1C(=O)N/N=C/c1ccc(-c2cccc([N+](=O)[O-])c2)o1 | 26%
O=C(COC(=O)c1ccccc1)c1ccc2c(c1)OCCO2 | 16.5%
CC1CN(C(=O)c2cc(COc3c(F)cccc3F)on2)CCN1C (configuration not stated) | 8.91%
COc1cc(/C=N/NC(=O)CNC(=O)c2ccncc2)ccc1OC(C)=O | -0.262%
Cc1nn(-c2ccccc2)c(C)c1/C=C/C(=O)OC(C)C(N)=O (configuration not stated) | 10.4%
CC1=C(C(N)=O)C(c2ccc3c(c2)OCO3)n2nc(-c3cccc(C)c3)nc2N1 (configuration not stated) | 18.1%
Cc1ccc(Oc2cnn(-c3ccccc3)c(=O)c2Br)cc1 | 55.2% (active)
Cc1cccc(NC(=O)Nc2cccc(Oc3c(F)c(F)c(F)c(F)c3F)c2)c1 | 17%
O=C(/C=C/c1cccc(C(F)(F)F)c1)N1CCN(c2ccccn2)CC1 | 37.6%
CC(C)c1cc(C(=O)N/N=C/C(Br)=C/c2ccccc2)n[nH]1 | 34.3%
c1ccc2cc(CCCc3cc4ccccc4cn3)ncc2c1 | 51.6% (active)
COc1ccc(NC(=O)C2=C(C)NC(=O)NC2c2ccccc2[N+](=O)[O-])cc1 (configuration not stated) | 1.02%
N/C(=N\OC(=O)CC1CCCCC1)c1ccccc1 | 56.4% (active)
COc1cc(NS(=O)(=O)c2ccc(NC(=O)c3ccc(S(=O)(=O)N4CCCCC4)cc3)cc2)ncn1 | 3.91%
COc1cc(/C=C2/C(=O)ON=C2C)ccc1OCc1cccc(F)c1 | 52.2% (active)
Cc1c(CN2CCC(n3nccc3NC(=O)CCc3ccccc3)CC2)cnn1C | 3.04%
COc1ccc(C(=O)COC(=O)CN2C(=O)C3CC=CCC3C2=O)c(OC)c1 (configuration not stated) | 12.1%
COc1ccc(OCC(=O)Nc2ccc(NC(=O)c3ccco3)c(C)c2)cc1 | 16.1%
Nc1cc(OC(=O)c2ccccc2Br)nn1S(=O)(=O)c1ccccc1 | 37.3%
COC(C[C@@H]1O[C@@H]1C(=O)[C@H](C)OCc1ccccc1)OC | -16.7%

SMILES | inhibition
COc1cc(/C=C2/C(=O)ON=C2C)ccc1OCc1ccccc1F | 66.9% (active)
O=C(COc1ccc(Cl)cc1Cl)N/N=C/c1ccccn1 | 39%
Cc1cc(C)nc(SCC(=O)N(C)C)n1 | 3.33%
Nc1nc(SCC(=O)Nc2ccc(Cl)cc2C(F)(F)F)n[nH]1 | 3.1%
CC(Sc1nc2cc(Cl)ccc2s1)C(=O)Nc1ccc2c(c1)OCO2 (configuration not stated) | 32%
Cc1nn(CC(=O)NCc2ccccn2)c(C)c1[N+](=O)[O-] | 24.7%
Cc1nnc(NC(=O)CSc2nc(C3CCCCC3)nc3ccccc23)s1 | -0.646%
COc1ccc2nc(NC(=O)NC3CCCCC3)sc2c1 | 58.4% (active)
O=C(Nc1ccccc1F)c1ccc(S(=O)(=O)N2CCCCCC2)cc1 | 34.9%
NS(=O)(=O)c1ccc(CCNS(=O)(=O)c2cccc3cccnc23)cc1 | 11.4%
CCOc1ccc(CN2CCC(n3nccc3NC(=O)C3CC3)CC2)cc1CO | -0.767%
N#Cc1ccc(N2Cc3ccccc3/C2=N/C(=O)Nc2ccc(Cl)cc2)cc1 | 28.7%
O=C(c1ccc(S(=O)(=O)NCc2ccco2)cc1)N1CCN(c2ccccc2)CC1 | 19.3%
COc1cc(OC)cc(-c2cc3nc(C4CCN(C(=O)OC(C)(C)C)CC4)cc(=O)n3[nH]2)c1 | 7.61%
Cc1ccc(/C=N/NC(=O)CN2CCN(Cc3ccccc3)CC2)s1 | 0.916%
Cc1cccc(NC(=S)NC23CN4CN(CN(C4)C2)C3)c1 | 1.34%
O=C(Nc1nonc1-c1ccc(Cl)cc1)c1ccco1 | 29.1%
C=CCNC(=S)N1CCc2[nH]c3ccccc3c2C1 | -8.13%
CCCCC(CC)CNC(=O)CCCCn1c(=O)[nH]c2ccsc2c1=O (configuration not stated) | -5.06%
Cc1c(C(=O)N2CCCc3ccccc32)oc2ccccc12 | 23.8%
c1ccc(-c2csc(N3CCc4ccccc4C3)n2)cc1 | 14.4%
O=C(Nc1nnc(SCc2c(Cl)cccc2Cl)s1)C1CCCO1 (configuration not stated) | 52.3% (active)
Cc1ccccc1NC(=S)NNC(=O)c1cccc(Br)c1 | 14.7%
